These results are taken from PubChem BioAssay (NCI).

About 83,000 compounds went through this panel and 20% of them were active in at least one assay; those are over-represented in the sample as a whole.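 The test compound was applied at a single concentration to cells in 96-well plates for 48 hours, and percent growth was recorded.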 A number with no mark means an inactive call. The source made the active and inactive calls. Rule for the calls: active = growth percent below 10; inactive = the rest.

Among the test systems are MOLT-4 leukemia; SR leukemia; RPMI-8226 leukemia; OVCAR-8 ovarian; OVCAR-5 ovarian; OVCAR-4 ovarian; SK-OV-3 ovarian; IGROV1 ovarian; OVCAR-3 ovarian; HS 578T breast; NCI/ADR-RES ovarian; T-47D breast; BT-549 breast; MDA-MB-435 melanoma; SW-620 colon; MCF7 breast; HCT-116 colon; HCC-2998 colon; KM12 colon.
Test in all cases: NCI-60 one-dose screen, 48 h (100 = growth as untreated, 0 = no growth, -100 = all killed)
Common to all, as to details: 10 µM unless noted

In the case of `CNC(=O)Oc1cccc(C(F)(F)F)c1`, the growth was 97.1% with MOLT-4 leukemia; 111% with SR leukemia; 87.4% in the assay on RPMI-8226 leukemia; 87.6% in the assay on OVCAR-8 ovarian; 114% in the assay with OVCAR-5 ovarian; 114% with OVCAR-4 ovarian. The growth in the assay on SK-OV-3 ovarian was 108%; in the assay with IGROV1 ovarian, 120%; with OVCAR-3 ovarian it was 125%; in the assay on HS 578T breast it was 121%; in the assay on NCI/ADR-RES ovarian, 109%; in the assay on T-47D breast, 98.9%. For the same molecule, the growth with BT-549 breast was 108%; in the assay with MDA-MB-435 melanoma, 126%; in the assay with SW-620 colon it was 104%; in the assay on MCF7 breast, 109%; in the assay on HCT-116 colon, 107%; in the assay on HCC-2998 colon, 113%.
In the case of `O=[N+]([O-])CC(c1ccccc1Cl)c1c(-c2ccccc2)[nH]c2ccccc12` (centres undefined), the growth with MOLT-4 leukemia was 30.3%; in the assay on SR leukemia it was 18.9%; in the assay on RPMI-8226 leukemia, 45.2%; in the assay on OVCAR-8 ovarian, 40.4%; in the assay on OVCAR-5 ovarian, 69.1%; in the assay with OVCAR-4 ovarian, 66.4%. Also, the growth in the assay with SK-OV-3 ovarian was 44.1%; with IGROV1 ovarian it was 33.8%; in the assay with OVCAR-3 ovarian, 9.26% (active); with HS 578T breast, 41.2%; in the assay on NCI/ADR-RES ovarian it was 25.5%; with T-47D breast, 22.1%. In addition, the growth in the assay with BT-549 breast is 37.3%; in the assay with MDA-MB-435 melanoma it was -9.48% (active); with SW-620 colon, 25.2%; in the assay with MCF7 breast it was 21.8%; in the assay with HCT-116 colon it was 20.3%; in the assay on HCC-2998 colon, 71.3%. For the same molecule, in the assay with KM12 colon, the growth is 26.8%.
For the molecule `COC(=O)[C@@H](C)C[C@H](Cc1ccccc1)NC(=O)c1csc([C@@H](C[C@H](C(C)C)N(C)C(=O)[C@@H](NC(=O)[C@H]2CCCN2C)C2CC2)OC(C)=O)n1`, the growth in the assay with MOLT-4 leukemia is 12.3%; in the assay with SR leukemia it was 11.2%; with RPMI-8226 leukemia, 13.9%; with OVCAR-8 ovarian, 33.4%; in the assay on OVCAR-5 ovarian, 46.8%; in the assay on OVCAR-4 ovarian it was 51.6%. In addition, the growth with SK-OV-3 ovarian is 25.7%; in the assay on IGROV1 ovarian, 27.1%; in the assay with OVCAR-3 ovarian, -34.5% (active); in the assay on HS 578T breast it was 3.36% (active); in the assay with NCI/ADR-RES ovarian, 12.4%; with T-47D breast, 40.9%. For the same molecule, the growth with BT-549 breast is -9.2% (active); with MDA-MB-435 melanoma, -20.6% (active); with SW-620 colon it was 30.6%; in the assay with MCF7 breast, 21.7%; in the assay with HCT-116 colon it was 1.11% (active); in the assay with HCC-2998 colon, 14.8%. The growth in the assay on KM12 colon was 1.92% (active).
With `CCCCN1CCCC[C@@H]1C(=O)N[C@H](C(=O)N(C)[C@H](C[C@@H](OC(C)=O)c1nc(C(=O)NC2CCC(C(=O)OC)CC2)cs1)C(C)C)C(C)C` (some centres undefined), the growth with MOLT-4 leukemia is 19.2%; in the assay on SR leukemia, 20.4%; in the assay on RPMI-8226 leukemia it was 16.8%; with OVCAR-8 ovarian, 24.6%; in the assay on OVCAR-5 ovarian, 57%; in the assay with OVCAR-4 ovarian, 52.2%. Also, the growth is 23.9% in the assay on SK-OV-3 ovarian; 39.5% in the assay with IGROV1 ovarian; -29.5% (active) with OVCAR-3 ovarian; 14.5% in the assay with HS 578T breast; 41.2% in the assay on NCI/ADR-RES ovarian; 27.4% in the assay with T-47D breast. Also, the growth was 40.1% in the assay on BT-549 breast; -43.9% (active) with MDA-MB-435 melanoma; 19.5% with SW-620 colon; 24.6% in the assay with MCF7 breast; 14% in the assay with HCT-116 colon; 67.6% in the assay on HCC-2998 colon. In addition, the growth in the assay with KM12 colon was 24.6%.
Consider `O=[N+]([O-])/C=C\c1ccc(Cl)c(Cl)c1`, for which the growth is 37.1% in the assay with MOLT-4 leukemia; 7.87% (active) in the assay on SR leukemia; -2.51% (active) with RPMI-8226 leukemia; 66.1% in the assay on OVCAR-8 ovarian; 106% with OVCAR-5 ovarian; 84.4% in the assay on OVCAR-4 ovarian. Further, the growth was 96.4% in the assay on SK-OV-3 ovarian; 92.7% in the assay with IGROV1 ovarian; 44.6% in the assay on OVCAR-3 ovarian; 17% with HS 578T breast; 101% in the assay on NCI/ADR-RES ovarian; 38.3% in the assay on T-47D breast. Further, the growth is 4.99% (active) with BT-549 breast; -26.3% (active) in the assay on MDA-MB-435 melanoma; -6.79% (active) in the assay on SW-620 colon; -32.4% (active) in the assay with MCF7 breast; -52.8% (active) with HCT-116 colon; 64.1% in the assay on HCC-2998 colon. The growth in the assay on KM12 colon was 43.6%.
Regarding `CN1C(=O)C23CC4(C56CC78SSC(CO)(C(=O)N7C5Nc5ccccc56)N(C)C8=O)c5ccccc5NC4N2C(=O)C1(CO)SS3` (centres undefined), the growth was -62.2% (active) with MOLT-4 leukemia; -75.8% (active) in the assay on SR leukemia; -25.8% (active) in the assay on RPMI-8226 leukemia; -94.7% (active) with OVCAR-8 ovarian; -77.7% (active) in the assay with OVCAR-5 ovarian; -94.5% (active) with OVCAR-4 ovarian. The growth was -98.6% (active) in the assay with SK-OV-3 ovarian; -100% (active) with IGROV1 ovarian; -97.8% (active) in the assay with OVCAR-3 ovarian; -54.5% (active) in the assay on HS 578T breast; -23.4% (active) with NCI/ADR-RES ovarian; -92.4% (active) in the assay on T-47D breast. Further, the growth with BT-549 breast is -99.1% (active); with MDA-MB-435 melanoma, -87% (active); in the assay with SW-620 colon, -78.5% (active); in the assay on MCF7 breast, -68.1% (active); in the assay on HCT-116 colon, -78.5% (active); in the assay on HCC-2998 colon, -94.2% (active).
On to `COC(=O)[C@H](Cc1c[nH]c2ccccc12)NC(=O)[C@@H](OC)[C@@H]1Cc2cc3cc(OC4CC(OC5CC(O)C(O)C(C)O5)C(O)C(C)O4)c(C)c(O)c3c(O)c2C(=O)[C@H]1OC1CC(OC2CC(OC3CC(C)(O)C(O)C(C)O3)C(O)C(C)O2)C(O)C(C)O1` (some centres undefined), for which the growth with MOLT-4 leukemia was 0.755% (active); with SR leukemia, 4.93% (active); in the assay on RPMI-8226 leukemia, -5.61% (active); in the assay with OVCAR-8 ovarian, 11%; in the assay with OVCAR-5 ovarian, 15.3%; in the assay with OVCAR-4 ovarian, 0.345% (active). Also, the growth is 18.2% with SK-OV-3 ovarian; 23.4% in the assay on IGROV1 ovarian; 4.79% (active) with OVCAR-3 ovarian; -13.6% (active) in the assay with HS 578T breast; 76.7% with NCI/ADR-RES ovarian; 8.07% (active) in the assay on T-47D breast. Also, the growth with BT-549 breast was -53.4% (active); in the assay on MDA-MB-435 melanoma it was -71.9% (active); in the assay on SW-620 colon, 6.98% (active); in the assay on MCF7 breast it was 5.98% (active); in the assay on HCT-116 colon it was 3.71% (active); in the assay with HCC-2998 colon it was -46.8% (active).
As for `COP(=O)(OC)C(O)c1ccc(Cl)cc1` (centres undefined), the growth in the assay on MOLT-4 leukemia is 119%; in the assay on SR leukemia, 96.1%; in the assay on RPMI-8226 leukemia, 104%; with OVCAR-8 ovarian it was 108%; in the assay on OVCAR-5 ovarian, 112%; with OVCAR-4 ovarian, 104%. The growth in the assay with SK-OV-3 ovarian is 111%; in the assay with IGROV1 ovarian, 103%; in the assay on OVCAR-3 ovarian it was 94.7%; in the assay with HS 578T breast, 94.1%; in the assay with NCI/ADR-RES ovarian it was 96.9%; in the assay with T-47D breast it was 114%. Further, the growth with BT-549 breast is 94.1%; with MDA-MB-435 melanoma, 100%; with SW-620 colon it was 101%; with MCF7 breast, 98.4%; in the assay with HCT-116 colon, 94.7%; with HCC-2998 colon it was 98.9%. In addition, in the assay on KM12 colon, the growth is 90%.
